In PubChem BioAssay (NCATS):
Unmarked numbers belong to inactive results. Calls follow the shape of the dose curve; as a rule, active = well fitted curve in the direction sought with a large enough effect; inconclusive = small, poorly fitted or top-dose-only effect, or another doubt; inactive = no such curve, though single readings can be large or run the other way.

target: Thyrotropin receptor (Homo sapiens) (UniProt P16473); test: qHTS Assay for Antagonists of the Thyroid Stimulating Hormone Receptor (AID 488980); conditions: TSHR-expressing cells, cAMP antagonist read-out; series mostly up to 57.5 µM; activity, negative = inhibition: at the top concentration; also: 0% is about no effect
Text: TSH is an alpha/beta heterodimeric glycoprotein hormone secreted from the anterior pituitary gland which belongs to the glycoprotein hormone family. The actions of TSH are mediated by a seven-transmembrane receptor, which upon TSH binding couples preferentially to the G-alpha (s) protein (Gs), resulting in activation of adenylate cyclase and increase in cyclic adenosine 3', 5' monophosphate (cAMP). The TSH receptor (THSR) is mainly expressed in thyroid follicular cells and regulates their growth and function. This cell based assay was conducted on a TSHR transfected HEK 293 cell line, measuring cAMP stimulation using antibody-based Homogeneous Time Resolved Fluorescence (HTRF).
Our goal is to identify small molecules that will inhibit (antagonize) the thyroid-stimulating hormone receptor (TSHR), a member of the 7 transmembrane-spanning receptor (7TMR) family of cell surface receptors. TSHR-mediated hyperthyroidism is important in thyroid pathology. The development of small molecule antagonists of TSHR may lead to therapeutic approaches for TSHR-mediated hyperthyroidism caused by constitutively activating mutations or stimulating auto-antibodies associated with Graves' disease. Graves' disease is the leading cause of hyperthyroidism and is caused by autoantibodies that stimulate TSHR (TsAbs) causing thyroid growth and unregulated overproduction of thyroid hormones and existing treatments have liabilities (agranulocytosis). In addition, TSHRs are known to be expressed in multiple extrathyroidal tissues including bone, brain, kidney, testis, fat and cells of the immune system but the role of the TSHR in these tissues is not clear. Therefore, TSHR antagonists/inverse agonists could be used as probes of extrathyroidal TSHR function. Finally, TSHR inverse agonists, which are a subclass of antagonists that inhibit agonist-independent (or basal or constitutive) TSHR signaling, could be used to inhibit TSH-independent signaling in patients with recurrent or metastatic thyroid cancer who are receiving thyroid hormone to suppress TSH.
An anti cAMP antibody contains a fluorescent cryptate tag (excitation 337 nm; emission 620 nm) and the acceptor is cAMP-d2 (excitation 620 nm; emission 665 nm). When antibody and cAMP-d2 interact and are excited by a 337 nm light, a FRET occurs resulting in emission at 665 nm. The assay is competition between cAMP-d2 and cAMP (from the cell lysate). The homogeneous protocol allows for one step dispense after stimulation that is automation friendly.
Step, Parameter, Value, Description
1, Cells, 3 uL, 2000 TSHR freshly harvested cells/well 1536 TC treated White solid bottom plate (Cells resuspended in 10 mM HEPES buffered HBSS and 70 uM RO 20-1724)
2, Compound, 23 nL, Libraries and controls
3, Compound, 1 uL, EC80 TSH (4 nM final)
5, Reagent, 2 uL, cAMP antibody diluted 1:20 in lysis buffer
6, Time, 30 minutes, Room temperature
7, Detector, HTRF settings, Viewlux

Thyrotropin receptor (Homo sapiens), sequence (P16473 whole entry, looked up): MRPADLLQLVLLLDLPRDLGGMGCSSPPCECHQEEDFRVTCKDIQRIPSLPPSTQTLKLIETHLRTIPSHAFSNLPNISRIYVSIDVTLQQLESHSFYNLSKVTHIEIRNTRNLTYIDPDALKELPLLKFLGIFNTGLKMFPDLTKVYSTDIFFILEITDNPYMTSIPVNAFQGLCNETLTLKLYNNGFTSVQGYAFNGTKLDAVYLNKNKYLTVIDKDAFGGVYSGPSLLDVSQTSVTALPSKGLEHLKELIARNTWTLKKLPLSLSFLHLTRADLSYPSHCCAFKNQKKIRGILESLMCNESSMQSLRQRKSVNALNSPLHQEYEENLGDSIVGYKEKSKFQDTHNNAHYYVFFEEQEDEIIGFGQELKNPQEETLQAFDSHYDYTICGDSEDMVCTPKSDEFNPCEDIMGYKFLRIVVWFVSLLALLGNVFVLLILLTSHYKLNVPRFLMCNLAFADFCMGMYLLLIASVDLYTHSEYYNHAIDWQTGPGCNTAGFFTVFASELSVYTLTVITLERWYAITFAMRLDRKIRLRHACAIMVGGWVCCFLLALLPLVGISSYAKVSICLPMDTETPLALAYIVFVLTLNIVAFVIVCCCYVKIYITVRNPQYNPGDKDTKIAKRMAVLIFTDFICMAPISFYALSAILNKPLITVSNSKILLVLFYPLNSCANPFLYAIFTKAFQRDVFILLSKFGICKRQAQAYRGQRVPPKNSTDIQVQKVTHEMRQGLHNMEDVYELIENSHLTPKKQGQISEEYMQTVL

| Structure (SMILES) | activity, negative = inhibition |
| --- | --- |
| CC1(C)CCC(NC(=O)[C@@H](N)CCC(=O)O)CC1 | -1.13% |
| N[C@H](CO)C(=O)O | -0.799% |
| C[N+]1(CCCCC[N+]2(C)CCCC2)CCCC1 | -0.925% |
| COc1cc(-c2ccc(=O)[nH]n2)ccc1OC(F)F | 0.266% |
| CNCCC(Oc1ccccc1C)c1ccccc1 (stereo unspecified) | -1.07% |
| COC(=O)[C@H]1[C@H]2C[C@H]3c4[nH]c5ccccc5c4CCN3C[C@H]2CC[C@@H]1O | 0.188% |
| O=C(O)c1cc2cc(Cc3cccnc3)ccc2o1 | 0.0783% |
| CNCCC=C1c2ccccc2CCc2ccccc21 | -0.305% |
| CCCn1c(=O)[nH]c(=O)c2[nH]cnc21 | -1.02% |
| N[C@@H](Cc1cnc[nH]1)C(=O)O | -1.44% |
| C1CCc2nnnn2CC1 | -0.95% |
| O=C1CCC(c2ccc(-n3ccnc3)cc2)=NN1 | -1.32% |
| C[C@]12CC[C@@H]3c4ccc(O)cc4CC[C@H]3[C@@H]1CC[C@@H]2O | -1.2% |
| Nc1cc(Cl)c(NC2=NCCN2)c(Cl)c1 | -0.928% |
| Oc1ccc(O)cc1 | -0.235% |
| CCC(NC(C)C)C(O)c1ccc(O)c(O)c1 (stereo unspecified) | -0.656% |
| CN=C(NC#N)Nc1ccc(C2=NNC(=O)CC2C)cc1 (stereo unspecified) | 0.0783% |
| COc1cc(NS(C)(=O)=O)ccc1Nc1c2ccccc2nc2ccccc12 | -0.911% |
| CC(C)COC(=O)OCN1C(=O)CN(CCN2CC(=O)N(COC(=O)OCC(C)C)C(=O)C2)CC1=O | -0.235% |
| CN1C2CCC1CC(OC(=O)c1c[nH]c3ccccc13)C2 (stereo unspecified) | -2.14% |
| C[C@@H]1C(=O)NC2=Nc3cccc(Cl)c3CN21 | -0.87% |
